According to PubChem BioAssay AID2551 (National Center for Advancing Translational Sciences (NCATS), 2010):
The campaign covered roughly 310,000 compounds. About 17,000 (5.5%) were called active. Inconclusive results (about 11%) are left out. Many of the other results were omitted from the sample, so actives are more common in it than they were. A number with no mark means an inactive call. The call rests on the fitted dose curve; in most records, active means well fitted inhibition curve with a large enough effect; inconclusive means small, poorly fitted or top-dose-only effect, or effect the other way; inactive means no such curve, though single readings can be large or run the other way.

molecular target: Nuclear receptor ROR-gamma (Mus musculus) (UniProt P51450); assay: qHTS for inhibitors of ROR gamma transcriptional activity; conditions: Drosophila S2 Gal4-RORgamma UAS-luciferase reporter, 20 h; series mostly up to 53.6 µM; activity change, negative = inhibition: at the top concentration; further: nearly all actives have a fitted effect of over 60% in size
Procedure, shortened: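 Compounds are pin-transferred onto Drosophila Schneider cells expressing a copper-inducible Gal4–ROR gamma transactivation domain fusion. After 1 hr, copper sulfate is added to 700 uM final; luciferase is read 20 hr later.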
On the % scale 0 is the no-effect control and ±100 the full control effect; potency means the concentration at half of the fitted maximal effect.

Chain of Nuclear receptor ROR-gamma (Mus musculus) (P51450 whole entry, looked up, the tested form may be a part): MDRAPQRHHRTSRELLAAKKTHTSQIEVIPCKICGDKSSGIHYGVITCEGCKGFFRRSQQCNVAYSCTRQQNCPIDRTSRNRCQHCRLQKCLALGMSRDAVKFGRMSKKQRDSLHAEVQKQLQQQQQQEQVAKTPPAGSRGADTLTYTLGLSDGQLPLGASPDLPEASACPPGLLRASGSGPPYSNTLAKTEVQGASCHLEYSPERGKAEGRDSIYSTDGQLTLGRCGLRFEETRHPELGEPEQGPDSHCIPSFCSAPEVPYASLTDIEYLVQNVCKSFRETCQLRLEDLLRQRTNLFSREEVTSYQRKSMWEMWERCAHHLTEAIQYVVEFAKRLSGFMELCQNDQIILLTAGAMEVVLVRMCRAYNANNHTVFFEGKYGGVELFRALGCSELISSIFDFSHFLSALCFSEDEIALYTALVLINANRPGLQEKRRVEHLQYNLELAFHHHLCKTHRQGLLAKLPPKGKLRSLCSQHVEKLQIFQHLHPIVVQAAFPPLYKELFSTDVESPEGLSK

SMILES | activity change, negative = inhibition | Potency
CC(=O)Oc1ccccc1C(=O)Nc1ncc([N+](=O)[O-])s1 | -79.1% | 
Cc1cccc([C@H](C)c2cnc[nH]2)c1C | -27.6% | 
O=C(N/N=C/c1ccc([N+](=O)[O-])o1)c1cc([N+](=O)[O-])cc([N+](=O)[O-])c1O | -2.56% | 
c1ccc2sc(SNC3CCCCC3)nc2c1 |  | 8.91 µM (active)
O=C(NC(=S)N1C[C@H]2C[C@H](C1)c1cccc(=O)n1C2)c1ccc(F)cc1 |  | 11.2 µM (active)
O=C(O)c1ccccc1NC(=O)C1C2CCC(O2)C1C(=O)O (centres undefined) | -10.6% | 
COC([CH2][Hg])CNC(=O)c1ccccc1OCC(=O)O (centres undefined) | -0.223% | 
CC[C@@H]1CN2CC[C@@H]1C[C@H]2[C@H](O)c1ccnc2ccc(OC)cc12 | 2.09% | 
Cn1c(O)c(C=NCCCC(=O)O)c(=O)n(C)c1=O | 11.3% | 
CC(Cl)Cl | 4.6% | 
CN1C2C=C(N(C(=O)c3ccc(Cl)cc3)c3ccccc3)CC1CC2 (centres undefined) | -23.9% | 
C1CC[C@H]([C@@]23C[C@H](C[C@H]4CCCN[C@H]42)[C@@H]2CCCCN2C3)NC1 | 9.81% | 
CCCCCCCCc1[se]c2ccccc2c1Br | -0.37% | 
COc1cccc(C(=O)N2C[C@H]3C[C@@H](C2)c2cccc(=O)n2C3)c1 | -18.3% | 
COC(=O)N1C(c2ccccc2)C1c1ccccc1 (centres undefined) | 19% | 
CCCCCn1c(=O)c(C(=O)NCc2ccccn2)c(O)c2ccccc21 |  | 5.01 µM (active)
CCCCC/C=C\C/C=C\C/C=C\CCCCCCC(=O)NCCO |  | inactive
COC1=C[C@]23CCCN2CCc2cc4c(cc2[C@@H]3[C@@H]1O)OCO4 | 6.52% | 
COc1cccc(OC)c1C(=O)NC(=S)N1C[C@H]2C[C@H](C1)c1cccc(=O)n1C2 | -0.303% | 
N#CC(C#N)=Cc1cc(O)c(O)c([N+](=O)[O-])c1 | -101% | 
COc1cccc(-c2nc3ccc(N4CCN(C)CC4)cc3[nH]2)c1 |  | 1.12 µM (active)
CN1CCN(C(=O)O[C@@H]2c3nccnc3C(=O)N2c2ccc(Cl)cn2)CC1 | -16.6% | 
CC[N+](C)(CC)CCC[n+]1c(-c2ccccc2)c2cc(N)ccc2c2ccc(N)cc21 |  | 3.16 µM (active)
COC1CC(OC2CC[C@@]3(C=O)C4CC[C@]5(C)C(C6=CC(=O)OC6)CC[C@@]5(O)C4CC[C@]3(O)C2)OC(C)C1O (some centres undefined) | 1.32% | 
